Common to all, as to conditions: concentration: 1 μM, replicates: in singlicate; n = 1
Assay [1] deals with RIPK2.
Assay [2] concerns RIPK4.
For assay [3], the system named is RIPK5.
The subject of assay [4] is ROCK1.
Assay [5] relates to ROCK2.
In assay [6] the test system is ROS1.
In assay [7] the test system is RPS6KA4(Kin.Dom.1-N-terminal).
Assay [8] deals with RPS6KA4(Kin.Dom.2-C-terminal).
Assay [9] concerns RPS6KA5(Kin.Dom.1-N-terminal).
The subject of assay [10] is RPS6KA5(Kin.Dom.2-C-terminal).
The subject of assay [11] is T1, RSK1(Kin.Dom.1-N-terminal).
T1 construct: gene RPS6KA1

Assay [12] relates to T2, RSK1(Kin.Dom.2-C-terminal).
T2 construct: gene RPS6KA1

The test system of assay [13] is T3, RSK2(Kin.Dom.1-N-terminal).
T3 construct: gene RPS6KA3

Assay [14] concerns T4, RSK2(Kin.Dom.2-C-terminal).
T4 construct: gene RPS6KA3

The test system of assay [15] is T5, RSK3(Kin.Dom.1-N-terminal).
T5 construct: gene RPS6KA2

Assay [16] concerns T6, RSK3(Kin.Dom.2-C-terminal).
T6 construct: gene RPS6KA2

Assay [17] relates to T7, RSK4(Kin.Dom.1-N-terminal).
T7 construct: gene RPS6KA6

Assay [18] deals with T8, RSK4(Kin.Dom.2-C-terminal).
T8 construct: gene RPS6KA6

In assay [19] the test system is S6K1.
Assay [20] deals with SBK1.
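Further: KINOMEscan kinase panel screen.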

Turning to `CCC(=O)c1c(-c2ccccc2)c2cc(Cl)ccc2c(=O)n1Cc1cc(S(C)(=O)=O)n(CC(N)=O)n1`, the “%Inh” value in assay [1], in [2], in assay [3], in assay [4], in assay [5] and in assay [6] was 0% throughout. The “%Inh” value in assay [7] came to 0%; in [8] it was 0%; in assay [9] it was 30%; in assay [10], 22%; in assay [11] it was 0%; in [12], 0%. The “%Inh” value in [13] stood at 0%; in assay [14], 0%; in assay [15], 1%; in assay [16] it was 6%; in assay [17], 0%; in assay [18] it was 5%. Moreover, the “%Inh” value in assay [19] and in assay [20] was 0% each time.

As for `O=C(Nc1ccc2c(c1)OCO2)NC1CCN(c2ccnc(NCc3ccc(F)cc3)n2)CC1` [GSK1379859], the “%Inh” value in assay [1] worked out at 10%; in assay [2] it was 0%; in [3], 10%; in assay [4], 74%; in assay [5], 47%; in [6], 0%. In addition, the “%Inh” value was 13% in [7]; 0% in [8]; 9% in [9]; 0% in assay [10]; 1% in assay [11]; 0% in assay [12]. Also, the “%Inh” value in [13] came to 3%; in assay [14] it was 99.5%; in assay [15], 0%; in assay [16] it was 0%; in assay [17] it was 0%; in assay [18], 0%. Moreover, the “%Inh” value in assay [19] is reported as 8%; in assay [20] it was 11%.

In the case of `COc1cc2nccc(Nc3ccc(OCc4ccc(NC(C)=O)cc4)cc3)c2cc1OC.Cl` [GW440135], the “%Inh” value came to 61% in assay [1]; 0% in assay [2]; 0% in [3]; 13% in [4]; 6% in assay [5]; 0% in assay [6]. The “%Inh” value stood at 0% in [7]; 0% in assay [8]; 0% in assay [9]; 12% in assay [10]; 0% in assay [11]; 0% in assay [12]. Moreover, the “%Inh” value in assay [13] is 19%; in assay [14] it was 0%; in assay [15] it was 4%; in [16] it was 0%; in assay [17] it was 2%; in assay [18], 0%. Also, the “%Inh” value is given as 9% in [19] and 5% in assay [20].

In the case of `COc1cc(Nc2nccc(N3CCC(NC(=O)C4COc5ccccc5O4)C3)n2)cc(OC)c1OC` (stereo not drawn) [GSK1379761], the “%Inh” value in assay [1] was determined as 0%; in [2] it was 0%; in assay [3] it was 0%; in assay [4], 26%; in assay [5] it was 37%; in assay [6] it was 54%. Further, the “%Inh” value in [7] was 0%; in assay [8] it was 0%; in assay [9], 0%; in assay [10], 0%; in assay [11] it was 3%; in assay [12], 4%. Also, the “%Inh” value in assay [13] is listed as 0%; in assay [14] it was 24%; in assay [15] it was 0%; in assay [16], 12%; in [17], 0%; in assay [18], 2%. The “%Inh” value in [19] amounted to 0%; in assay [20], 20%.

Regarding `O=C(Nc1n[nH]c2nc(-c3ccccc3)c(Br)cc12)C1CC1` [SB-708998], the “%Inh” value in assay [1] was found to be 5%; in assay [2], 0%; in [3], 0%; in [4], 7%; in assay [5], 0%; in assay [6], 0%. The “%Inh” value in assay [7] came to 4%; in assay [8], 0%; in [9] it was 28%; in assay [10], 0%; in [11], 0%; in [12], 0%. Also, the “%Inh” value is 7% in assay [13]; 29% in [14]; 0% in [15]; 0% in assay [16]; 18% in assay [17]; 2% in assay [18]. In addition, the entries for the “%Inh” value in assay [19] and in [20] were 0% and 17%, respectively.

On to `Cn1c(=O)c(F)c(Nc2ccc(I)cc2F)c2c(=O)n(OC[C@H](O)CO)cnc21`, for which the “%Inh” value in [1] amounted to 15%; in assay [2] it was 3%; in assay [3], 0%; in [4], 0%; in assay [5], 0%; in [6], 0%. Moreover, the “%Inh” value in assay [7] was found to be 25%; in [8], 0%; in assay [9] it was 0%; in [10], 9%; in assay [11], 18%; in assay [12], 12%. In addition, the “%Inh” value came out at 39% in [13]; 38% in assay [14]; 11% in assay [15]; 1% in [16]; 0% in assay [17]; 6% in [18]. The “%Inh” value in [19] and in assay [20] was 0% throughout.

`CCC(=O)c1c(-c2ccccc2)c2cc(Cl)ccc2c(=O)n1Cc1ccc(C(=O)O)cc1`: the “%Inh” value in [1] turned out to be 0%; in assay [2] it was 0%; in [3] it was 5%; in assay [4] it was 0%; in assay [5], 0%; in assay [6], 0%. For the same molecule, the “%Inh” value is reported as 0% in assay [7]; 7% in assay [8]; 0% in [9]; 0% in assay [10]; 0% in assay [11]; 0% in assay [12]. Also, the “%Inh” value in assay [13], in assay [14], in [15], in assay [16], in [17] and in assay [18] was 0% in each case. Also, the “%Inh” value in assay [19] and in assay [20] was 0% in each case.

Consider `Nc1ncnc2c1ncn2-c1cccc(F)c1` [SKF-97560], for which the “%Inh” value is reported as 100% in [1]; 29% in assay [2]; 26% in assay [3]; 38% in assay [4]; 28% in [5]; 4% in assay [6]. The “%Inh” value turned out to be 0% in assay [7]; 45% in assay [8]; 0% in assay [9]; 3% in assay [10]; 31% in assay [11]; 0% in [12]. For the same molecule, the “%Inh” value in [13] is 23%; in [14], 0%; in [15], 9%; in assay [16], 0%; in assay [17] it was 21%; in assay [18], 0%. Besides, the “%Inh” value is 36% in [19] and 25% in [20].

On to `Cc1cccc(-c2cc(-c3c[nH]nc3-c3ccccn3)ccn2)c1` [GW679395], for which the “%Inh” value is recorded as 36% in [1]; 12% in assay [2]; 6% in [3]; 0% in assay [4]; 10% in assay [5]; 0% in [6]. In addition, the “%Inh” value in assay [7] turned out to be 1%; in assay [8], 0%; in assay [9], 0%; in assay [10] it was 37%; in [11], 9%; in [12] it was 0%. Moreover, the “%Inh” value in assay [13] came out at 0%; in assay [14], 7%; in assay [15] it was 6%; in assay [16], 12%; in assay [17], 0%; in [18], 49%. Besides, the “%Inh” value in [19] was found to be 0%; in assay [20], 5%.

For the molecule `Cc1c(Cn2c(C)nn3c(=O)cc(N4CCO[C@H](C)C4)nc23)cccc1C(F)(F)F` [GSK2373690], the “%Inh” value was determined as 4% in assay [1]; 0% in [2]; 0% in assay [3]; 7% in assay [4]; 0% in assay [5]; 4% in [6]. Also, the “%Inh” value in [7] is given as 16%; in assay [8], 0%; in assay [9] it was 27%; in [10], 15%; in [11], 49%; in [12], 0%. The “%Inh” value in [13] was determined as 9%; in [14] it was 0%; in assay [15], 22%; in [16], 0%; in assay [17], 0%; in [18], 0%. Besides, the figures for the “%Inh” value in assay [19] and in [20] were 9% and 28%, respectively.

In the case of `O=C1NC(=O)C(c2ccccc2)=C1Nc1cccc(O)c1` [SB-390534], the “%Inh” value turned out to be 8% in [1]; 1% in [2]; 26% in assay [3]; 0% in assay [4]; 0% in [5]; 24% in [6]. In addition, the “%Inh” value in assay [7] was determined as 0%; in [8], 7%; in [9], 0%; in assay [10], 0%; in [11], 19%; in [12], 0%. In addition, the “%Inh” value in [13] came out at 24%; in assay [14] it was 0%; in [15], 0%; in assay [16], 0%; in assay [17], 14%; in [18], 7%. For the same molecule, the “%Inh” value in assay [19] is reported as 11%; in assay [20] it was 27%.

Take `Cc1nc(N(C)[C@H]2CN(C(=O)CC#N)CC[C@H]2C)c2cc[nH]c2n1`: the “%Inh” value is on record as 0% in assay [1]; 17% in [2]; 17% in [3]; 2% in [4]; 0% in assay [5]; 0% in [6]. For the same molecule, the “%Inh” value in [7] stood at 0%; in assay [8], 10%; in [9] it was 0%; in assay [10] it was 9%; in assay [11], 12%; in assay [12] it was 0%. Moreover, the “%Inh” value in assay [13] stood at 0%; in [14] it was 0%; in [15], 12%; in assay [16], 12%; in assay [17], 4%; in assay [18], 4%. Further, the “%Inh” value in [19] and in assay [20] was 0% each time.
